Measured values as given in PubChem BioAssay (NCATS).
Results filed as inconclusive are left out. A number with no mark means an inactive call. Active and inactive are the calls of the source. Calls follow the shape of the dose curve; as a rule, active = well fitted curve in the direction sought with a large enough effect; inconclusive = small, poorly fitted or top-dose-only effect, or another doubt; inactive = no such curve, though single readings can be large; an effect the other way counts as inactive or inconclusive. Non-standard residues stand in square brackets, D forms with d. Residues, ends and D or L forms follow the SMILES beside them. Peptide text beside a SMILES is read from it. *: point of attachment. Sta = CC(C)C[C@H](N)[C@@H](O)CC(=O)O; Isovaleryl = CC(C)CC(=O)*

molecular target: Lysine-specific demethylase 5B (Homo sapiens) (UniProt Q9UGL1); experiment: Optimization screen for KDM5B Histone Demethylases FDH coupled qHTS against the LOPAC library (AID 1347166); conditions: KDM5B demethylation, FDH-coupled NADH fluorescence (FDH is formaldehyde dehydrogenase); series mostly up to 57.5 µM; activity, negative = inhibition: at the top concentration; also: 0% is about no effect
Sequence (Q9UGL1 whole entry, looked up): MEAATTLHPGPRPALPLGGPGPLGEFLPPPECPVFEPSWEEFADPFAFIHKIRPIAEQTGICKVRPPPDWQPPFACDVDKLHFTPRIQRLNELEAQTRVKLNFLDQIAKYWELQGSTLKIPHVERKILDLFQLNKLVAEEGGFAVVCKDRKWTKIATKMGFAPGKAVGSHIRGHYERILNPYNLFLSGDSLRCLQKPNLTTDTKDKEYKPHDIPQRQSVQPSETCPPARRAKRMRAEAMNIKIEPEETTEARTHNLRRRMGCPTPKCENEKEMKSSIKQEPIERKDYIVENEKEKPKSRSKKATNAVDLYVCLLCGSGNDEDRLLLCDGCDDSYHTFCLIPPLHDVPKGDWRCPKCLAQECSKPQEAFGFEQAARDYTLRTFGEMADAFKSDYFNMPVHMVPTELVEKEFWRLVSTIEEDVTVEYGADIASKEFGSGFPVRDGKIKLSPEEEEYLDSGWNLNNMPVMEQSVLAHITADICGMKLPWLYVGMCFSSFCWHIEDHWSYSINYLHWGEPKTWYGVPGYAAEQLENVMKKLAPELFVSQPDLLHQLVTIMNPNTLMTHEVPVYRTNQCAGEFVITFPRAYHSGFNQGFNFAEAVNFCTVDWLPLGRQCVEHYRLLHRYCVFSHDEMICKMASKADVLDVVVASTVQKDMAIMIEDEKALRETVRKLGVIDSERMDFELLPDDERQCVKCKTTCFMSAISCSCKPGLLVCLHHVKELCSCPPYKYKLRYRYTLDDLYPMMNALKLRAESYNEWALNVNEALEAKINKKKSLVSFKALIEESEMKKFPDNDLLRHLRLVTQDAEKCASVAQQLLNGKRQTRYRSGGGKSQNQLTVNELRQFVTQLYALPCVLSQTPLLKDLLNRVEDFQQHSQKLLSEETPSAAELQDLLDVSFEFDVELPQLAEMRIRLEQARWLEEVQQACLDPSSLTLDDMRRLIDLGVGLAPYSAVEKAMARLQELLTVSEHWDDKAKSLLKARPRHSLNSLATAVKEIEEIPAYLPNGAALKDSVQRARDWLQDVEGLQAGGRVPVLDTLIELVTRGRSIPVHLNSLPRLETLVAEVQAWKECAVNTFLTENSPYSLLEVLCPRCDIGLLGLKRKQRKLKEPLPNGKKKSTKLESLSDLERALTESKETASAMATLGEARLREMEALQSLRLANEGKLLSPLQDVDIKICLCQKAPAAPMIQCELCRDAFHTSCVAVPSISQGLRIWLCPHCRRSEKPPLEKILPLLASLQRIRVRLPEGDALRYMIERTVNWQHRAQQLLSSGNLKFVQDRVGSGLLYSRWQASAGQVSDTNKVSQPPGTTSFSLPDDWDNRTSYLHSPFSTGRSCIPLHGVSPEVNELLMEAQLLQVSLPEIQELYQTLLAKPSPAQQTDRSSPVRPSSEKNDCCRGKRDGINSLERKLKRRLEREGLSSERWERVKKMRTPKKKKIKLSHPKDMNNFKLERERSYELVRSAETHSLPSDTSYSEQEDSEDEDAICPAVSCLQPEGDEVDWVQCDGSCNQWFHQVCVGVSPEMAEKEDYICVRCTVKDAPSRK
In short: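 KDM5BDeltaAP (200nM final) in 50mM HEPES pH 7.5, 0.01% Tween-20 was preincubated with compound for 10 min at room temperature. A substrate mix of 12.5uM H3K4Me3, 25uM a-ketoglutarate, ascorbate, Fe2+, NAD+ and formaldehyde dehydrogenase was then added. NADH fluorescence (340/450 nm) was read initially and after 30 min.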

Row | SMILES | activity, negative = inhibition
1 | Cc1cccc(C#Cc2ccccc2)n1 | -18.3%
2 | CC1(C)C(=O)N(CCN2CCC(C(=O)c3ccc(F)cc3)CC2)c2ccccc21 | -4.54%
3 | CC(=O)N1CCN(c2ccc(OC[C@H]3CO[C@](Cn4ccnc4)(c4ccc(Cl)cc4Cl)O3)cc2)CC1 | -3.33%
4 | O=C(c1ccccc1)c1ccc2n1CCC2C(=O)O (stereo unspecified) | -7.21%
5 | Nc1nc(OCc2ccccc2)c2[nH]cnc2n1 | -1.22%
6 | CC1(C)NC(=O)N(c2ccc([N+](=O)[O-])c(C(F)(F)F)c2)C1=O | 2.66%
7 | C[C@@H](N)C1CCC(C(=O)Nc2ccncc2)CC1 (stereo partly specified) | -3.95%
8 | Nc1ccn([C@@H]2O[C@H](CO)[C@@H](O)C2O)c(=O)n1 (stereo partly specified) | -5.31%
9 | NCCCCNCCCN | -5.03%
10 | O=Nc1c(-c2c(O)[nH]c3cc(Br)ccc23)[nH]c2ccccc12 | -12%
11 | Cc1cc(O)c2c(c1)C(=O)c1cc(O)cc(O)c1C2=O | -28.5%
12 | Nc1nc(N)c(N=O)c(OCC2CCCCC2)n1 | -10.9%
13 | O=C(O)c1cccnc1Nc1cccc(C(F)(F)F)c1 | -5.13%
14 | O=C1c2ccccc2-c2n[nH]c3cccc1c23 | -29.1%

system: not listed separately; experiment: HepG2 cells viability qHTS for Zika virus inhibitors (AID 1347168); conditions: Zika counter-screen; series mostly up to 45.9 µM; activity change, negative = cytotoxicity: at the top concentration; also: % is scaled to controls: 0 for no effect and ±100 for the full control effect
In short: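 To flag cytotoxic protease inhibitors, viability is measured by ATP-dependent luminescence (CellTiter Glo) after cells attached overnight receive compound for 24 to 48 hours in DMEM with 4% FBS.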

Row | SMILES | Potency | activity change, negative = cytotoxicity
15 | COc1c2occc2cc2ccc(=O)oc12 | inactive | –
16 | O=C(O)c1cn(-c2ccc(F)cc2)c2cc(N3CCNCC3)c(F)cc2c1=O | inactive | –
17 | Cc1nc(-c2ccc(OCC(C)C)c(C#N)c2)sc1C(=O)O | – | 0.868%
18 | S=c1nc[nH]c2nc[nH]c12 | inactive | –

system: not listed separately; experiment: qHTS to identify inhibitors of the type 1 interferon - major histocompatibility complex class I in skeletal muscle: primary screen against the NCATS Pharmaceutical Collection (AID 1347407); conditions: human skeletal muscle cells, IFN-b-induced MHC-I HiBiT luminescence, 24 h; series mostly up to 45.9 µM; activity change, negative = inhibition: at the top concentration;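 also: luminescence of HiBiT knocked into endogenous HLA-B as interferon-induced MHC class I level; % is scaled to controls: 0 for no effect and ±100 for the full control effect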
In short: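 A qHTS format is used: 8-point, 1:5 compound series with 46 uM top final concentration, applied alongside 4 ng/ml IFN-beta to HLA-B*08:01-HiBiT knock-in myoblasts. Luminescence is measured after 24 h treatment.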

Row | SMILES | activity change, negative = inhibition
19 | Clc1ccc(C(Cn2ccnc2)OCc2ccc(Sc3ccccc3)cc2)c(Cl)c1 (stereo unspecified) | 8.19%
20 | Cc1cc(=O)oc2cc(O)ccc12 | -11.1%
21 | Nc1ncn([C@H]2C[C@H](O)[C@@H](CO)O2)c(=O)n1 | 10.1%
22 | CC(C)[C@H](N)C(=O)OCCOCn1cnc2c(=O)[nH]c(N)nc21 | 14.9%
23 | COc1c2occc2cc2ccc(=O)oc12 | -6.01%
24 | O=C(c1ccccc1)c1ccc2n1CCC2C(=O)O (stereo unspecified) | -5.8%
25 | Cn1c(NCCN(CCO)CCCc2ccc([N+](=O)[O-])cc2)cc(=O)n(C)c1=O | -0.474%
26 | O=C(O)c1cn(-c2ccc(F)cc2)c2cc(N3CCNCC3)c(F)cc2c1=O | 2.8% [at 19 µM]
27 | CNC[C@H](O)c1ccc(O)c(O)c1 | 0.27% [at 19 µM]
28 | CC1(C)NC(=O)N(c2ccc([N+](=O)[O-])c(C(F)(F)F)c2)C1=O | -6.84%
29 | CCCCc1ccc2nc(NC(=O)OC)[nH]c2c1 | -23.8%
30 | CC(C)CC(=O)N[C@H](C(=O)N[C@H](C(=O)N[C@@H](CC(C)C)[C@@H](O)CC(=O)N[C@@H](C)C(=O)N[C@@H](CC(C)C)[C@@H](O)CC(=O)O)C(C)C)C(C)C (Isovaleryl-VV[Sta]A[Sta]-OH) | 0.489%
31 | COC(=O)[C@H](Cc1ccccc1)NC(=O)[C@@H](N)CC(=O)O (H-Asp-Phe-OMe) | 4.02%
32 | Cc1nc2n(c(=O)c1CCN1CCC(c3noc4cc(F)ccc34)CC1)CCCC2 | -17.7%
33 | N=C(N)c1ccc2cc(OC(=O)c3ccc(N=C(N)N)cc3)ccc2c1 | 0.469%
34 | Cc1nc(-c2ccc(OCC(C)C)c(C#N)c2)sc1C(=O)O | -2.11%
35 | CN(C)[C@@H](CCOc1cccc2ccccc12)c1ccccc1 | -16%
36 | NNc1nncc2ccccc12 | 0.358% [at 19 µM]
37 | CN1CCC(=C2c3ccccc3CCc3sccc32)CC1 | 8.88%
38 | S=c1nc[nH]c2nc[nH]c12 | -10.5%
39 | O=C(NCCO[N+](=O)[O-])c1cccnc1 | -0.507%
40 | CN(C)C(=O)COC(=O)Cc1ccc(OC(=O)c2ccc(N=C(N)N)cc2)cc1 | 9.93%
41 | N=C(N=C(N)N)N1CCOCC1 | -2.19%
42 | O=C(O)c1cccnc1Nc1cccc(C(F)(F)F)c1 | -18.5%
43 | Cc1ncc([N+](=O)[O-])n1CC(C)O (stereo unspecified) | 7.59%
44 | O=C(O)c1cc(=O)c2c(OCC(O)COc3cccc4oc(C(=O)O)cc(=O)c34)cccc2o1 | 8.32%
45 | CC1=C(C(=O)O)N2C(=O)[C@@H](NC(=O)[C@H](N)C3=CCC=CC3)[C@H]2SC1 | -3.86%
46 | CCCc1cc(=O)[nH]c(=S)[nH]1 | 1.21%
